Measured values taken from the supplement of paper PMC12067093, “Discovery and optimisation of a covalent ligand for TRIM25 and its application to targeted protein ubiquitination” (Chemical Science, 2025).
Targets with the largest changes are over-represented here; the source holds about 21,000 in all.

Compound: Cc1cc(ccc1-c1ccccc1)C(=O)N1CCCN(CC1)C(=O)CCl [compound 10]
Assay: probe-labelled cysteine peptide fold change vs DMSO (competition) (log2 fold change); higher = less target engagement (more negative = stronger competition)
Conditions: THP-1, incubation time: 4 h
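Further: competitive profiling in live THP-1 cells: cysteine peptides tagged with an iodoacetamide desthiobiotin (IA-DTB) probe, intensity after compound treatment relative to DMSO-treated cells.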

UniProt P41252, sequence (P41252 whole entry, looked up): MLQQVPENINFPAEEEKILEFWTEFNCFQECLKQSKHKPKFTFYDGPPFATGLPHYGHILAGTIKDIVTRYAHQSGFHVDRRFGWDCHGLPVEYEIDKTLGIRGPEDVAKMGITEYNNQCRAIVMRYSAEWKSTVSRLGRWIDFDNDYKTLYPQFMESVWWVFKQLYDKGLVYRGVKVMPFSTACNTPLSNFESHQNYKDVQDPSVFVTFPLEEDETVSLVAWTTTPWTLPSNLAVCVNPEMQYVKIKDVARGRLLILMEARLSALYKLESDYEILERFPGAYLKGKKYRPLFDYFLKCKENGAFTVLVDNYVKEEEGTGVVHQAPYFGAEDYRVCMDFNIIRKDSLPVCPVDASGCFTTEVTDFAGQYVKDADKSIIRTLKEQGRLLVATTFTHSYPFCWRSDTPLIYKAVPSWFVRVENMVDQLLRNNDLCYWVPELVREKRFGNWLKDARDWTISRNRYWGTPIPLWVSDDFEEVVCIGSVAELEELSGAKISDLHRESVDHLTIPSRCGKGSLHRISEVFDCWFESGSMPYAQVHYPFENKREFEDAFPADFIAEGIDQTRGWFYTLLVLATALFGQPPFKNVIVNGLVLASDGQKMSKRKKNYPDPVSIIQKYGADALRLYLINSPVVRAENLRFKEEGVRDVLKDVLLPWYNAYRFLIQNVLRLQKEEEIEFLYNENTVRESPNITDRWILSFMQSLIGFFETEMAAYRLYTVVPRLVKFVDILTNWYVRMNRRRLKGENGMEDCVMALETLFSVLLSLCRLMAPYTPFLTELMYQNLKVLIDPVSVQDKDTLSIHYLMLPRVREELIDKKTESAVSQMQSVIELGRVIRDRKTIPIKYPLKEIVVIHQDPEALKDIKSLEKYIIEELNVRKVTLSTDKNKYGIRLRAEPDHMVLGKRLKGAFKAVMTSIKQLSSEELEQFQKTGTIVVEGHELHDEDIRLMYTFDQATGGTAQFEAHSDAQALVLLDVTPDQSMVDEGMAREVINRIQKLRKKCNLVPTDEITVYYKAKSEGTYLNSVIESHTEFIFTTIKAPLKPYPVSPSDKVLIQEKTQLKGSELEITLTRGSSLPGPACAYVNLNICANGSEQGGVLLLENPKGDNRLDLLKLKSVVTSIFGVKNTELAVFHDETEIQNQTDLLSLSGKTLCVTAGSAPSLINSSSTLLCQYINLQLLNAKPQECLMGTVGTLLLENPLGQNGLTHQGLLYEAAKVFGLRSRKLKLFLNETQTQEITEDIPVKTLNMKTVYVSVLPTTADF
UniProt Q8NBQ5, sequence (Q8NBQ5 whole entry, looked up): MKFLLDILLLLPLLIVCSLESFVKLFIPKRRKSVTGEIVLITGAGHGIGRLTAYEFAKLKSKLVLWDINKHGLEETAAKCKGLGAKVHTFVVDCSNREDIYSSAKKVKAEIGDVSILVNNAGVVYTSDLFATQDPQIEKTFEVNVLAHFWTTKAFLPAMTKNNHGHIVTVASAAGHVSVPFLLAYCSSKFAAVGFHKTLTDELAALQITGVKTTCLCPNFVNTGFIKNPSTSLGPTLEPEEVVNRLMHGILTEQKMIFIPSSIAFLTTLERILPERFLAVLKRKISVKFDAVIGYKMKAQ

| Target | probe-labelled cysteine peptide fold change (10 µM) | probe-labelled cysteine peptide fold change (50 µM) |
| --- | --- | --- |
| HSD17B11_Q8NBQ5_215+217_TTCLCPNFVNTGFIK (UniProt Q8NBQ5) | 0.115 | -0.449 |
| IARS_P41252_400_LLVATTFTHSYPFCWR (UniProt P41252) | 0.0125 | 0.177 |
| HSP90AA1_P07900_598_LVTSPCCIVTSTYGWTANMER (UniProt P07900) | -0.00946 | 0.102 |
